Activity calls are given as the source filed them. The calls were made as follows: active = hit-call score of the fitted dose curve at least 0.9, where 1 is the maximum; inactive = score below 0.9.
test: BSK_LPS_SRB: Viability Assessment in the BioMAP Diversity Plus: LPS Assay (AID 2283079); conditions: primary human HUVEC with PBMC;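 also: fitted in both directions against DMSO so loss or gain of signal counts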
Procedure: BSK_LPS is a cell-based, multiplexed-readout assay that uses umbilical vein endothelium and peripheral blood mononuclear cells, a human vascular primary cell co-culture, with measurements taken at 24 hours after chemical dosing in a 96-well plate.BSK_LPS_SRB is an assay component measured in the BSK_LPS assay. It measures 0.1% sulforhodamine related to cell death using Sulforhodamine staining technology.Data from the assay component BSK_LPS_SRB was analyzed into 1 assay endpoint. This assay endpoint, BSK_LPS_SRB, was analyzed with bidirectional fitting relative to DMSO as the negative control and baseline of activity. Using a type of viability reporter, gain or loss-of-signal activity can be used to understand changes in the signaling. Furthermore, this assay endpoint can be referred to as a primary readout, because this assay has produced multiple assay endpoints where this one serves a signaling function. To generalize the intended target to other relatable targets, this assay endpoint is annotated to the cell morphology intended target family, where the subfamily is cell conformation.
The levels of cell surface (or secreted, indicated by the prefix "s") biomarker endpoints were measured by ELISA. Overt cytotoxicity to cells in confluent adherent cultures (all systems other than the BT system) was assessed by measuring total protein levels using sulforhodamine B (SRB) staining in parallel cultures at the time of biomarker measurements, indicated as SRB endpoints. For proliferation assays for adherent cell types, individual cell types are cultured at sub-confluence and relative cell numbers quantified by SRB staining at time points optimized for each system (48 h: 3C and CASM3C systems; 72 h: BT and HDF3CGF systems; 96 h: SAg system). SRB was performed by staining cells with 0.1% SRB after fixation with 10% TCA and reading wells at 560 nm.Viability and proliferation of PBMC (T cells) was quantified by Alamar Blue reduction for the SAg and BT systems. For PBMC viability (referred to as PBMC Cytotoxicity within the assay endpoint names), cells were plated (75,000/well in a 96-well plate) and then chemical samples added for 1 h before addition of activators, SEB and TSST-1 (20 ng/mL final concentration each). Cells were incubated for 90 h. Then, Alamar Blue (20 uL/well) (Invitrogen, Cat DAL1100) was added for 6 h, and the plates were read with a fluorescence microplate reader at 546/580 nm (excitation/emission). For PBMC proliferation, cells were plated and activated as above but incubated for only 16 h prior to addition of Alamar Blue. Plates were read after 6 h.

Row | Compound | outcome | AC50
1 | Clc1cc(Cl)c(-c2c(Cl)c(Cl)cc(Cl)c2Cl)cc1Cl | inactive | –
2 | IC(I)I | inactive | –
3 | c1ccc2cc(Nc3ccc(Nc4ccc5ccccc5c4)cc3)ccc2c1 | inactive | –
4 | COc1cc(Cl)c(OC)cc1N | inactive | –
5 | c1ccc(CCc2ccccc2)cc1 | – | 36.4 µM (active)
6 | O=C1OC2(c3ccccc31)c1ccc(O)c(Br)c1Oc1c2ccc(O)c1Br | inactive | –
7 | CCCCCCC(CO)CCCC (stereo not given) | inactive | –
8 | CSCCC=O | inactive | –
9 | CS(=O)(=O)c1ccc(C2=C(c3ccccc3)C(=O)OC2)cc1 | – | 1.98 µM (active)
10 | CCN(CC)C(=O)N(CC)CC | inactive | –
11 | CCCCOC(=O)CCCCCCCC(=O)OCCCC | inactive | –
12 | CC(C)(C)CC(C)(C)c1ccc(OCCOCC[N+](C)(C)Cc2ccccc2)cc1 | – | 8.5 µM (active)
13 | Cc1cc(CCC(=O)OCCOCCOCCOC(=O)CCc2cc(C)c(O)c(C(C)(C)C)c2)cc(C(C)(C)C)c1O | inactive | –
14 | CS(=O)(=O)OCCCCOS(C)(=O)=O | inactive | –
15 | O=C1OC[C@H](Cc2cccc(O)c2)[C@H]1Cc1cccc(O)c1 | inactive | –
16 | CC(C)(N=C=O)c1cccc(C(C)(C)N=C=O)c1 | inactive | –
17 | Oc1c(Cl)cc(Cl)c(Cl)c1Cc1c(O)c(Cl)cc(Cl)c1Cl | – | 14.1 µM (active)
18 | C[C@@H]1CCN(C(=O)[C@H](CCCN=C(N)N)NS(=O)(=O)c2cccc3c2NC[C@H](C)C3)[C@@H](C(=O)O)C1 | inactive | –
19 | CC(=O)Nc1ccc(C(=O)CCl)cc1 | – | 9.55 µM (active)
20 | C=CC(C)(O)CCC=C(C)C (stereo not given) | inactive | –

Row | Compound | outcome | AC50
21 | CC(=O)c1c(C)c([N+](=O)[O-])c(C(C)(C)C)c([N+](=O)[O-])c1C | inactive | –
22 | CCCCN(CCCC)C(=O)N(CCCC)CCCC | – | 30.2 µM (active)
23 | CCOC(=O)C(C#N)=C(c1ccccc1)c1ccccc1 | inactive | –
24 | CC(=O)C1(C)CC2=C(CCCC2(C)C)CC1C (stereo not given) | – | 13.3 µM (active)
25 | C1=CC2C3C=CC(C3)C2C1 (stereo not given) | inactive | –
26 | C=C(C)[C@H]1CC=C(C)C(=O)C1 | inactive | –
27 | COc1ccc(OC)c(N=Nc2c(O)ccc3ccccc23)c1 | inactive | –
28 | C=C(C)C(=O)OCC(CC)(COC(=O)C(=C)C)COC(=O)C(=C)C | inactive | –
29 | CC1(C)C2=CCCC(C)(C)[C@]23CC[C@H]1C3 | inactive | –
30 | CCCCCC(C=O)=Cc1ccccc1 | – | 32.8 µM (active)
31 | CN(C)C(=O)Nc1ccc(Oc2ccc(Cl)cc2)cc1 | inactive | –
32 | c1ccc(Oc2ccccc2)cc1 | inactive | –
33 | C=C(C)C(=O)OCCOCCOCCOCCOC(=O)C(=C)C | inactive | –
34 | CC1(C)CCC[C@]2(C)[C@H]3CCO[C@]3(C)CC[C@@H]12 | inactive | –
35 | CC(CN=Cc1ccccc1O)N=Cc1ccccc1O (stereo not given) | inactive | –
36 | O=CN1CCOCC1 | inactive | –
37 | CCC(C)c1cc([N+](=O)[O-])cc([N+](=O)[O-])c1OC(=O)OC(C)C (stereo not given) | – | 11.9 µM (active)
38 | CC(C=O)Cc1ccc(C(C)(C)C)cc1 (stereo not given) | – | 32.6 µM (active)
39 | CC=Cc1ccc(OCC)c(O)c1 | inactive | –
40 | COc1ccc(CCN2CCC(Nc3nc4ccccc4n3Cc3ccc(F)cc3)CC2)cc1 | – | 5 µM (active)

Source: PubChem BioAssay (EPA / NIEHS)
